# Measured values taken from paper PMC7862700, “An all-to-all approach to the identification of sequence-specific readers for epigenetic DNA modifications on cytosine”.
# Assays:
# Experiment in all cases: DAPPL (digital affinity profiling via proximity ligation, sequencing); 10 mM Tris-HCl pH 7.5, 50 mM NaCl, 1 mM DTT, 4% glycerol, room temperature, 30 min; GST-TFs on glutathione beads, 16-mer random dsDNA library, 0.1% formaldehyde crosslink after washing; high values mean tight binding
# Details in all cases: protein: recombinant; tags: N-terminal GST; dsDNA, one strand shown
# ETV1 = ETV1 (Homo sapiens, UniProt P50549 1-477)
# In short: (§1)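 Binding signal is each hexamer's read frequency for a factor divided by its frequency in the tag-only sample. The factors were GST-fused human transcription factors from yeast, captured on glutathione beads, DNA-barcoded and pooled with that sample. Pools were incubated with 200 nmole of a random double-stranded 16-mer DNA library in Tris/NaCl/DTT/glycerol buffer at room temperature for 30 min, then washed, crosslinked with 0.1% formaldehyde, proximity-ligated with BsaI/T4 ligase (1 h, 37 °C), PCR-amplified and sequenced on an Illumina NextSeq500.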
# ERF = biological target: T1, ERF (Homo sapiens, UniProt P50548 1-548)
# T1 sequence: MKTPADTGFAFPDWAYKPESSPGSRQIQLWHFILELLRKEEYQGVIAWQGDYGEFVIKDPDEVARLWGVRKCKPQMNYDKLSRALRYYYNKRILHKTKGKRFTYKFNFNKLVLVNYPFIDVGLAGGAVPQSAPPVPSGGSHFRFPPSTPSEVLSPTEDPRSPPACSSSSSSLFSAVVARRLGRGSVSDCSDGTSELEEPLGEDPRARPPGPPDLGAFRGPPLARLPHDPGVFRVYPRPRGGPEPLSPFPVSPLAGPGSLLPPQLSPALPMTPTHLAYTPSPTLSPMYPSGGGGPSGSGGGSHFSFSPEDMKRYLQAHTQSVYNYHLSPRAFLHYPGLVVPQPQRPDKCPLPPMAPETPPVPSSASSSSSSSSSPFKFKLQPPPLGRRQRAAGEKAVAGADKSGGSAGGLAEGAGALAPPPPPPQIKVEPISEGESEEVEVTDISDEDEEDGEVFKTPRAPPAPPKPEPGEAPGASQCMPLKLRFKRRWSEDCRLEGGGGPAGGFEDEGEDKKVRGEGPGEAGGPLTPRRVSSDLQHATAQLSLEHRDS
# In short: as §1
# ETV3L = biological target: T2, ETV3L (Homo sapiens, UniProt Q6ZN32 1-361)
# T2 sequence: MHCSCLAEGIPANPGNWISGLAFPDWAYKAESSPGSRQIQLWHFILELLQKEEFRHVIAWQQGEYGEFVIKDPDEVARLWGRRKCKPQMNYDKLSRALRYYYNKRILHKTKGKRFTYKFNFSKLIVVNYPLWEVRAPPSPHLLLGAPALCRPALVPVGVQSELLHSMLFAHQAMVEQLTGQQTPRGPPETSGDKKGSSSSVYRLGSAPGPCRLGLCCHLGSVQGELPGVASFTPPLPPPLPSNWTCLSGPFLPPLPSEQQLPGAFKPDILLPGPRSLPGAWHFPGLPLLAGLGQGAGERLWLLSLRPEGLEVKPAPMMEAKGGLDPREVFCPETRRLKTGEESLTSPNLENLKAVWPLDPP
# In short: as §1
# ETS2 = biological target: T3, ETS2 (Homo sapiens, UniProt P15036 1-469)
# T3 sequence: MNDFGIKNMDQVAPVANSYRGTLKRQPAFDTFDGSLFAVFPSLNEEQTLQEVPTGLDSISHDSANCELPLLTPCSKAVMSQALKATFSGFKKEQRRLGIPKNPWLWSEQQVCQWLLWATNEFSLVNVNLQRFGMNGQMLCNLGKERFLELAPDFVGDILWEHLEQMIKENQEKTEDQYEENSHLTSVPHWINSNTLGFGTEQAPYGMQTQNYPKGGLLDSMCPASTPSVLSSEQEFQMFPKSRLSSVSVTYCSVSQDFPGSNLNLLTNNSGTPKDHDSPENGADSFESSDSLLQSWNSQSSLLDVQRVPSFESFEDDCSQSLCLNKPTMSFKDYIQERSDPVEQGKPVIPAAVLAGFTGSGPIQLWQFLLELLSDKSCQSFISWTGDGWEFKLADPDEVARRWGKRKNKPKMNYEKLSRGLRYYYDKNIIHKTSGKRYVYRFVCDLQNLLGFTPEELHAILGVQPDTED
# In short: as §1
# SPDEF = biological target: T4, SPDEF (Homo sapiens, UniProt O95238 1-335)
# T4 sequence: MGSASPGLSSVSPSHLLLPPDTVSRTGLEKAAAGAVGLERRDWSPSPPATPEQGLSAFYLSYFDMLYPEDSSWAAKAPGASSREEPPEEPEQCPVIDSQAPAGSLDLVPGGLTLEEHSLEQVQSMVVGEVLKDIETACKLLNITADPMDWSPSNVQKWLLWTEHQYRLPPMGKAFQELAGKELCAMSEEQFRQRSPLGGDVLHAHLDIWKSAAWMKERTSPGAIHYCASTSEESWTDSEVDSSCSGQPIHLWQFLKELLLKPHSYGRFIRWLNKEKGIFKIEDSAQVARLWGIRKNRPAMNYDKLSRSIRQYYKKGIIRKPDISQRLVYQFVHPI
# In short: as §1
# ETV7 = biological target: T5, ETV7 (Homo sapiens, UniProt Q9Y603 1-341)
# T5 sequence: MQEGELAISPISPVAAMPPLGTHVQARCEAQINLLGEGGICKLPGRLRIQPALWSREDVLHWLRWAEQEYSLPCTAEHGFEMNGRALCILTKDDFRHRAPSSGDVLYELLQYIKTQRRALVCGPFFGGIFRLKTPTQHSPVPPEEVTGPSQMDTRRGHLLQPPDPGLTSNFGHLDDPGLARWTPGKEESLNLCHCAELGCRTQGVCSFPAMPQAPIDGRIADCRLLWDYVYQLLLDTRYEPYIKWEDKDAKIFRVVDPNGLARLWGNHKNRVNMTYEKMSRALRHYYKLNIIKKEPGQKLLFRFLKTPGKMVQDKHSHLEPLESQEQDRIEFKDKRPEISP
# In short: as §1
# ELF5 = biological target: T6, ELF5 (Homo sapiens, UniProt Q9UKW6-2 1-255)
# T6 sequence: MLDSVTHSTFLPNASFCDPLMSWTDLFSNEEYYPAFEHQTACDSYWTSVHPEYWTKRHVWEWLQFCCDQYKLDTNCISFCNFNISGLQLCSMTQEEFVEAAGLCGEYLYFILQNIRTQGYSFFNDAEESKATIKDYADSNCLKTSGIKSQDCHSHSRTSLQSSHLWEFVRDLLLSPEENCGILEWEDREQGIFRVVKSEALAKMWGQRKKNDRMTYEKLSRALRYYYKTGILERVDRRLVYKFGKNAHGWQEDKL
# In short: as §1
# ETV3 = biological target: T7, ETV3 (Homo sapiens, UniProt P41162-2 1-143)
# T7 sequence: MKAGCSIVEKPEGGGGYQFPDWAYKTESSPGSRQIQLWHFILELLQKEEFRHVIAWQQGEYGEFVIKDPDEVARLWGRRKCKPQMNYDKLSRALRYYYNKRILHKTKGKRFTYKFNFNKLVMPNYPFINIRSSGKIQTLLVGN
# In short: as §1
# ETV6 = ETV6 (Homo sapiens, UniProt P41212 1-452)
# In short: as §1
# ETV1, sequence (P50549 whole entry, the tested form may be a part): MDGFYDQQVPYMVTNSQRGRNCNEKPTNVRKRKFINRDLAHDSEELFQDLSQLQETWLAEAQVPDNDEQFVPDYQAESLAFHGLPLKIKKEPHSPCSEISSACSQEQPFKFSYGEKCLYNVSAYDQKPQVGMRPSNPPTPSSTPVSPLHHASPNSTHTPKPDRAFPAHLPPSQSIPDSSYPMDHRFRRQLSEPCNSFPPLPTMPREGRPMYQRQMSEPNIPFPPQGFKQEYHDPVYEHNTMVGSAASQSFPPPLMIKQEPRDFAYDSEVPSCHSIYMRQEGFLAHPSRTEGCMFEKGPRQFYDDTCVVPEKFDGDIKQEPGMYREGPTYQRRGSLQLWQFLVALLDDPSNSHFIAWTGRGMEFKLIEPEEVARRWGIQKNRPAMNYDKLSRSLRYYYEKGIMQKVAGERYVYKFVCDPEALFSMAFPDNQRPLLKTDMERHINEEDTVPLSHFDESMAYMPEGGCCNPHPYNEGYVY
# ETV6, sequence (P41212 whole entry): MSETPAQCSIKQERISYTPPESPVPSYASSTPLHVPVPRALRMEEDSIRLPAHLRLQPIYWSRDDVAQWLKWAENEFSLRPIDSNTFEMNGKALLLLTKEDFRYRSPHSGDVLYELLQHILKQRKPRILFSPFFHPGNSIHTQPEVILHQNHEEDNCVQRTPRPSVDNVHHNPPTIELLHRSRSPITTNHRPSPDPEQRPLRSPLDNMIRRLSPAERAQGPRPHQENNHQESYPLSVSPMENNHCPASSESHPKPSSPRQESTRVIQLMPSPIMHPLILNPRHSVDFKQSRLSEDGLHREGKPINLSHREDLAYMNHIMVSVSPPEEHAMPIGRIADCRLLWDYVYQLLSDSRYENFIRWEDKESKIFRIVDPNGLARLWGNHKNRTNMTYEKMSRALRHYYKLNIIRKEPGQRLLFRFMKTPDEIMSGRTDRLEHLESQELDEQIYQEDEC
sequence,measurement,setting,value
CCACTA,binding signal,ETV1,"1.03 fold enrichment (6-mer frequency, TF over GST control)"
same,binding signal,ERF,"1.11 fold enrichment (6-mer frequency, TF over GST control)"
same,binding signal,ETV3L,"1.13 fold enrichment (6-mer frequency, TF over GST control)"
same,binding signal,ETS2,"1.14 fold enrichment (6-mer frequency, TF over GST control)"
same,binding signal,SPDEF,"1.09 fold enrichment (6-mer frequency, TF over GST control)"
same,binding signal,ETV7,"1.04 fold enrichment (6-mer frequency, TF over GST control)"
same,binding signal,ELF5,"1.06 fold enrichment (6-mer frequency, TF over GST control)"
same,binding signal,ETV3,"1.03 fold enrichment (6-mer frequency, TF over GST control)"
same,binding signal,ETV6,"1.07 fold enrichment (6-mer frequency, TF over GST control)"
